Measured values reported in PubChem BioAssay AID1892 (NMMLSC, 2009).
The whole screen tested about 5,900 compounds, of which about 140 (2.4%) were called active. Shown is part of a subset that was picked to be rich in actives. Values without a mark were called inactive. Cut-off read from the data, not from the text of the source: active = binding response below about 16% or above about 210%; inactive = in between.

target: Mitogen-activated protein kinase kinase kinase 2 (Homo sapiens) (UniProt Q9Y2U5); test: wildtype MEKK2 PB1-MEK5 interaction enhancers or blockers – biochemical, single concentration, multiplex bead flow cytometry, confirmation (AID 1892); conditions: Alexa488-MEK5 binding to MEKK2 WT, at 10 µM, actives lie on both sides

Going from CCOc1ccc(S(=O)(=O)N(CC(=O)O)c2ccccc2)cc1 to CCC(C)OC(=O)C(C)Oc1ccc(-c2ccccc2)cc1 (stereo not drawn), the binding response (% of control) rises from 103% to 106%.

Compared with COc1cccc(OC)c1C(=O)Nc1ccc(Cc2ccncc2)cc1, COc1ccc(NC(=O)Cn2nnc(C(=O)NCCc3ccc(OC)c(OC)c3)c2N)cc1 is lower in binding response (% of control): 100% for the first, 98% for the second.

Going from CCCN(CCC)c1nc2c(C)cccn2c(=O)c1/C=C1/SC(=S)N(Cc2ccco2)C1=O to CN1C(=O)/C(=C\c2ccc(-c3ccccc3)o2)SC1=S, the binding response (% of control) falls from 85% to 23%.

Compared with CCCCn1c(SCC(=O)NCCc2ccc(OC)c(OC)c2)nc2c1c(=O)n(C)c(=O)n2C, CNC(C)C#Cc1ccc2sc3cc(OC)c(OC)cc3c(=O)c2c1 (stereo not drawn) is higher in binding response (% of control): 103% for the first, 128% for the second.

Compared with N=C(N)SCc1cccc2ccccc12, O=C(Cc1cccc2ccccc12)Nc1ccc2oc(-c3ccccc3)nc2c1 is higher in binding response (% of control): 105% for the first, 115% for the second.

Going from CC(=O)N1CCN(S(=O)(=O)c2ccc(C)c([N+](=O)[O-])c2)C1C(C)C (stereo not drawn) to O=C(O)C1CCN(c2ccc([N+](=O)[O-])cc2[N+](=O)[O-])CC1, the binding response (% of control) rises from 97% to 103%.

Going from COc1ccc(CC(=O)N2N=C(C)CC2(O)C(F)(F)F)cc1 (stereo not drawn) to COc1ccc(CNC(=O)C2CCN(S(C)(=O)=O)CC2)cc1, the binding response (% of control) rises from 96% to 103%.

Compared with COc1ccc(S(=O)(=O)Nc2ccc3oc(C)c(C(C)=O)c3c2)cc1, COc1ccc(C(=O)C[n+]2ccc(C)cc2)cc1 is higher in binding response (% of control): 95% for the first, 104% for the second.

Going from CC(C)CC(=O)NC(=S)Nc1cc(C(=O)O)ccc1Cl to O=C(O)c1cc(Cl)c(Cl)cc1C(=O)Nc1cccc2ncccc12, the binding response (% of control) falls from 102% to 99%.

First: CCn1cc(CN2CCC(C(=O)Nc3cccc(-c4cccc(Cl)c4)c3)CC2)cn1
Second: Cc1ccc(C)c(CN2CCC(CNC(=O)Nc3ccc(C)c(F)c3)CC2)c1
The binding response (% of control) of the first is higher: 182% for the first, 146% for the second.

First: O=C(CN1C(=O)c2cccnc2Oc2ccc(Cl)cc21)Nc1ccc(F)cc1
Second: O=C(CSc1ccc(-c2ccc(F)cc2)nn1)Nc1ccc2c(c1)OCCO2
The binding response (% of control) of the first is lower: 99% for the first, 105% for the second.

First: N/C(=N\OS(=O)(=O)c1cccc([N+](=O)[O-])c1)c1ccncc1
Second: CN(CC(=O)Nc1cccc(F)c1)CC(=O)Nc1cccc([N+](=O)[O-])c1
The binding response (% of control) of the first is higher: 103% for the first, 99% for the second.

Going from c1ccc2c(c1)C(=NC1CCCCC1)NC2=NC1CCCCC1 to O=C(NCCCN1CCCCCC1)c1ccc(N2CCCC2=O)cc1, the binding response (% of control) rises from 125% to 156%.

Going from CCOC(=O)CN(C)S(=O)(=O)c1ccc(-c2cc(C(=O)OC)sc2C(F)(F)F)cc1 to Cc1cccc(OCCNC(=O)CSc2ccc(C(F)(F)F)cc2[N+](=O)[O-])c1, the binding response (% of control) rises from 101% to 104%.

First: O=C(NCCC1=CCCCC1)c1ccc(Cl)c([N+](=O)[O-])c1
Second: C[N+](C)(C)CCNC(=O)c1c(O)c2c([nH]c1=O)CCCC2
The binding response (% of control) of the first is higher: 105% for the first, 101% for the second.

Going from CN(C)CCCNC(=O)c1cc(C(=O)Cc2ccc(Cl)cc2)c[nH]1 to CC(C)c1ccc(C(=O)NCCCc2ccccc2)cc1, the binding response (% of control) falls from 106% to 94%.

Going from C[C@H]1CCC(=O)N([C@H](CSc2ccccc2)Cc2ccccc2)CC1 to O=C(NCCN1CCOCC1)[C@H](Cc1ccccc1)N1C(=O)c2ccccc2C1=O, the binding response (% of control) falls from 111% to 103%.

Compared with Cn1c(C(=O)NCCCN2CCCCC2)cc2sccc21, O=C(NCCCN1CCN(c2ccc(F)cc2)CC1)Nc1ccc([N+](=O)[O-])cc1 is higher in binding response (% of control): 119% for the first, 129% for the second.

First: C=CCn1c(=S)sc2c(=O)[nH]c(C)nc21
Second: Cc1[nH]c2ccc(S(N)(=O)=O)cc2c1C
The binding response (% of control) of the first is higher: 106% for the first, 97% for the second.

Going from O=C1Nc2ccc(Br)cc2/C1=N/N=C/C1=C(N2CCOCC2)C(=C\c2ccccc2)/CC1 to CC1CCN(C2=NC(=O)/C(=C/c3cn[nH]c3-c3ccccc3)S2)CC1, the binding response (% of control) rises from 47% to 94%.

Going from Cc1ccc2c(C)c(C(=O)N3CCN(c4ccncc4)CC3)oc2c1C to CC1(C)Cc2cccc(OCC(=O)N3CCN(c4ccc([N+](=O)[O-])cc4)CC3)c2O1, the binding response (% of control) falls from 161% to 99%.

Compared with CCOC(=O)N1CCN(CC(=O)n2c(C)c(C)c3ccccc32)CC1, O=C(CN1CCN(C(=O)c2ccco2)CC1)Nc1ccc(Cl)c(C(F)(F)F)c1 is higher in binding response (% of control): 93% for the first, 112% for the second.

First: FC(F)(F)c1nc(-c2ccccc2)ncc1-c1nnnn1-c1ccccc1
Second: COc1cccc(C2CC(c3ccccc3)=NN2S(=O)(=O)c2ccccc2)c1OC (stereo not drawn)
The binding response (% of control) of the first is lower: 96% for the first, 98% for the second.

First: COc1cc(Br)c(-c2sc(Nc3ccccc3)n[n+]2-c2ccccc2)cc1OC
Second: COc1cccc(CNCCc2c[nH]c3ccccc23)c1OCc1ccccc1F
The binding response (% of control) of the first is higher: 134% for the first, 131% for the second.

First: CN(C)CCCNC(=S)N1CCN(c2nc(-c3ccccc3)cs2)CC1
Second: COc1ccc(N2CCN(Cc3nnc(-c4ccccc4)o3)CC2)cc1
The binding response (% of control) of the first is higher: 108% for the first, 94% for the second.

First: O=C(O)CC(Cc1ccccc1)C(=O)Nc1ccc([N+](=O)[O-])cc1 (stereo not drawn)
Second: O=C(Nc1ccn(Cc2ccccc2)n1)c1cccc(F)c1
The binding response (% of control) of the first is lower: 96% for the first, 105% for the second.

First: Cc1onc(-c2ccccc2Cl)c1C(=O)OCC(=O)c1ccccc1
Second: CCn1c(NC(=O)c2ccccc2)c(-c2cccs2)c(=O)c2ccccc21
The binding response (% of control) of the first is lower: 94% for the first, 102% for the second.

Going from COc1cc(C)nc(N2CCCC(C(=O)NCC(C)C)C2)n1 (stereo not drawn) to C/C=C/c1ccc(OCCCCN2CCC(C)CC2)c(OC)c1, the binding response (% of control) rises from 97% to 109%.

CCN(CC)CCC(c1ccc2c(c1)OCO2)c1c(OC)cc(OC)c2c(-c3ccccc3)cc(=O)oc12 (stereo not drawn) and N=c1c2c(-c3ccccc3)c(-c3ccccc3)n(Cc3ccccc3)c2ncn1CCCO are the same in binding response (% of control): 134% for the first, 134% for the second.

Compared with Cc1ccc(CNC(=O)Cn2c(=O)c3sccc3n(Cc3cccc([N+](=O)[O-])c3)c2=O)cc1, Cn1ccc(=Nc2ccc(NC(=O)c3ccc(N=c4ccn(C)c5ccc([N+](=O)[O-])cc45)cc3)cc2)cc1 is higher in binding response (% of control): 103% for the first, 152% for the second.

Compared with COc1cccc(/C=N\NC(=O)C2=NNC(=O)C2C)c1O (stereo not drawn), O=C(CCCO)N/N=C/c1cc(Br)ccc1O is higher in binding response (% of control): 100% for the first, 106% for the second.

First: C#CCOCCOCCOCCNc1nc(N2CCN(C(=O)C([C@@H](C)CC)n3cc(C(N)COC(=O)C(F)(F)F)nn3)CC2)nc(N2CCN(C(=O)[C@H](CCCCN)n3cc(C(N)CC(C)C)nn3)CC2)n1 (stereo partly drawn)
Second: COc1cc(-c2nnc(Cn3cc(C(F)(F)F)ccc3=O)o2)cc(OC)c1OC
The binding response (% of control) of the first is higher: 191% for the first, 103% for the second.

Going from CN(C)CCCN(C(=O)COc1ccccc1)c1nc2c(Cl)cccc2s1 to CN(Cc1ccccc1)CC(O)COc1ccc(CNCc2cc3ccccc3s2)cc1 (stereo not drawn), the binding response (% of control) falls from 133% to 129%.

Going from O=C(Nc1ccc(Cl)cn1)c1cnn2cccnc12 to COc1cccc(Nc2ncccc2C(=O)O)c1, the binding response (% of control) falls from 108% to 97%.

First: CCCc1nnc(SCC(=O)N2C(C)CCCC2C)n1CC (stereo not drawn)
Second: O=C(O)c1cccnc1NC1CCCC1
The binding response (% of control) of the first is higher: 110% for the first, 109% for the second.

Going from CSCC[C@H](NC(=O)CCCn1nnc2ccccc2c1=O)C(=O)O to CCCCN1C(=O)/C(=C(/C#N)C(N)=O)c2ccccc21, the binding response (% of control) falls from 105% to 102%.

First: CCc1ccc2nc(Nc3ncc(C(C)=O)c(C)n3)nc(C)c2c1
Second: Cc1noc(C)c1S(=O)(=O)N(C)Cc1ccccc1
The binding response (% of control) of the first is lower: 103% for the first, 105% for the second.

Going from CCOc1ccc(S(=O)(=O)NCCCn2ccnc2)cc1NC(C)=O to Cc1c(S(=O)(=O)NCc2ccccc2)c(=O)n(C)c(=O)n1C, the binding response (% of control) rises from 100% to 102%.

Compared with CC(C)(C)c1nnc(NC(=O)C2c3ccccc3Oc3ccccc32)s1, Cc1nn(-c2ccccc2)c(NC(=O)c2cccs2)c(-c2ccc(Cl)cc2)c1=O is higher in binding response (% of control): 93% for the first, 101% for the second.

Clc1ccc(-c2nnc(SCc3nc4ccccc4s3)o2)cc1 and C=CCN1C=C2C(=O)C(C)(OC(=O)CCc3ccccc3)C(=O)C=C2C=C1c1ccc(C#N)cc1 (stereo not drawn) are the same in binding response (% of control): 98% for the first, 98% for the second.

First: CCCn1c(=N)n(CC(=O)c2ccc(Cl)c(Cl)c2)c2ccccc21
Second: Cc1c(-c2ccccc2)cn2c1-c1ccc(C)n1CC2
The binding response (% of control) of the first is higher: 144% for the first, 93% for the second.

First: COc1cc2c(cc1OC)CN(C(=O)c1ccc(S(=O)(=O)N3CCCCCC3)cc1)CC2
Second: CC(C)C(=O)N1c2ccccc2NC2=C(C(=O)CCC2)C1c1ccc(N(C)C)cc1 (stereo not drawn)
The binding response (% of control) of the first is lower: 97% for the first, 116% for the second.

Going from O=C(NC1CCN(Cc2ccccc2)CC1)c1cc(Br)c(Br)[nH]1 to O=C(Cc1cccs1)N/N=C/c1ccc(OCc2ccccc2)cc1, the binding response (% of control) falls from 128% to 101%.

Molecule C=C(C)C1CC=C(C)/C(=N\NC(=O)CNc2ccccc2OC)C1 (stereo not drawn) has a binding response (% of control) of 107%.

For CCc1ccc(-c2nn(-c3ccccc3)cc2CSC(=N)N)cc1, the binding response (% of control) was 210% (active).
For NC(N)=N/N=C/c1ccc(OCc2ccc(Cl)cc2Cl)cc1, the binding response (% of control) was 234% (active).
For CCN(CC)CCOc1ccc2c(c1)C(=NNC(=O)c1ccccn1)c1cc(OCCN(CC)CC)ccc1-2, the binding response (% of control) was 210% (active).
For O=C(NCCCN1CCCCCC1)C1CC(=O)N(C2CCCC2)C1 (stereo not drawn), the binding response (% of control) was 1% [inhibitor] (active).
For N#C/C(=C\C1=C(N2CCOCC2)C(=C\c2ccccc2)/CC1)C(=O)Nc1ccccc1F, the binding response (% of control) was 10% [inhibitor] (active).
In the case of CCC(=C/c1sc2ccc3ccccc3c2[n+]1C)/C=C1\Sc2ccc3ccccc3c2N1C, the binding response (% of control) is reported as 13% [inhibitor] (active).
